Compound activity as filed in PubChem.
Compounds with a hit are over-represented: about 13% of the library has one in this group of screens.
Marburg entry inh: blocks Marburg virus binding to or entry into cells | Marburg virus pseudotyped entry inhibition, cell reporter | 1.8% of 300,000 active | Potency, µM (top dose mostly 37.8 µM), inactives show at the highest dose activity change, negative = inhibition, most hits filed as inhibitors | AID 540276; calls by dose curve; tested in HEK293 cells; also: potency is read from the fitted curve at half-maximal effect; % is scaled to controls: 0 for no effect and ±100 for the full control effect
Cycloheximide cs: affects cycloheximide protein synthesis inhibition readout, counter-screen; cell reporter, cycloheximide protein synthesis inhibition counterscreen; max response, %; 12% of 300,000 active; in the data active = max response mostly above about 13%, no sharp cut-off; inactive = mostly below about 14%; also: read at 38.3 µM for the half of the compounds with a filed dose; 0% is about no effect
FMDV inh: blocks foot and mouth disease virus; AID 1159524; 1.2% of 410,000 active; FMDV antiviral cell-based qHTS; Potency, µM (top dose mostly 57.9 µM), without a hit: at the highest dose activity change, negative = inhibition, actives largely listed as inhibitors; calls by dose curve; tested in HEK293T cells; also: read-out not given here; potency is read from the fitted curve at half-maximal effect; % is scaled to controls: 0 for no effect and ±100 for the full control effect; nearly all actives have a fitted effect of over 45% in size
Shiga inhibitor: Shiga toxin inhibition. Vero cells, Shiga toxin protein synthesis inhibition reporter. inhibition, % at 38.7 µM. 9.2% of 290,000 active; in the data active = inhibition mostly above about 28%, no sharp cut-off; inactive = mostly below about 43%; also: 0% is about no effect
HCV inhibitor: HCV inhibition; Huh7.5.1 HCVcc-Cre infection, luciferase reporter, 44 h; Potency, µM (series often up to 41.8 µM), for the others: at the top dose activity change, negative = inhibition, actives largely listed as inhibitors; 3.4% of 340,000 active; AID 651820; active = well fitted inhibition curve with a large enough effect; inconclusive = small, poorly fitted or top-dose-only effect, or another doubt; inactive = no such curve, though single readings can be large or run the other way; also: potency is read from the fitted curve at half-maximal effect; % is scaled to controls: 0 for no effect and ±100 for the full control effect
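Cells (1,000/well) were plated 4 h before compound, then infected with HCVcc-Cre virus (~0.5 moi). After 44 h further culture, infection was read as luciferase luminescence following a 15 min substrate incubation at room temperature.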
Lassa entry inh: blocks Lassa virus binding to or entry into cells; Lassa virus pseudotype entry inhibition, cell reporter; Potency, µM (top dose mostly 37.9 µM), without a hit: at the top dose activity change, negative = inhibition, usual class: inhibitors; 1.2% of 300,000 active; AID 540256; calls by dose curve; tested in HEK293 cells; also: potency is read from the fitted curve at half-maximal effect; % is scaled to controls: 0 for no effect and ±100 for the full control effect; nearly all actives have a fitted effect of over 50% in size
* marks the source's active call; other numbers are inactive results; u = inconclusive; x = no result shown; [ ] = remark or other dose.

SMILES | Marburg entry inh | Cycloheximide cs | FMDV inh | Shiga inhibitor | HCV inhibitor | Lassa entry inh
COc1ccc(CCNC(=O)CCc2nnc(Cc3ccc4c(c3)OCO4)o2)cc1 | 16% | -3 | -8% | 9 | -13% | u
Cc1ccc(C)c(N2CCN(C(=O)C3CCCN(S(=O)(=O)c4ccc5c(c4)oc(=O)n5C)C3)CC2)c1 (stereo unspecified) | u | x | 16µM* | x | x | u
CCOC(=O)C1CCN(c2ccc(-c3cccs3)nn2)CC1 | 15%[46.1 µM] | 37* | -25% | 99* | 17% | 1%[46.1 µM]
CC(C)Oc1ccc(C(=O)Nc2ccc3c(c2)CCCN3C(=O)c2cccs2)cc1 | x | x | 22µM* | x | x | u
O=[N+]([O-])c1ccc(-c2c(-c3ccccc3)ncc3cc(F)ccc23)cc1 | x | x | -3% | x | u | x
COc1ccccc1OCC(=O)Nc1cccc(C(=O)N2CCOCC2)c1 | 10% | 5 | -8% | -10 | -7% | 0%
OC(CN1CCCCC1)Cn1c2ccc(Cl)cc2c2cc(Cl)ccc21 (stereo unspecified) | 10µM* | -3 | u | 3 | u | -29%
c1csc(-c2nnc(-c3ccc(N4CCOCC4)cc3)o2)c1 | u | 47* | -30% | 63* | -14% | u
Cc1ccc(C(=O)Nc2ccc(C(=O)/C=C/c3cccs3)cc2)cc1 | -17% | 52* | 34% | 73* | -16% | u
CCc1ccc(NC(=O)c2ccc(F)c(S(=O)(=O)NCC3COc4ccccc4O3)c2)cc1 (stereo unspecified) | 12µM* | -1 | -27% | -6 | u | 16µM*
CCOC(=O)c1sc2nc(N3CCOCC3)c3c(c2c1N)CCN(C)C3 | 0% | -2 | x | -16 | -18% | x
O=S(=O)(NCCNc1ncc(C(F)(F)F)cc1Cl)C(F)(F)F | u | 27 | -6% | 57* | u | -4%
C[C@H](CO)N1C[C@H](C)[C@@H](CN(C)C(=O)Nc2ccccc2)Oc2ccc(NC(=O)NC3CCCCC3)cc2C1=O | x | x | 13% | x | 33% | x
O=C(Cc1cccs1)N/N=C/C=C\c1ccco1 | 10%[46.1 µM] | 12 | 64% | -3 | u | u
Cc1cc(Oc2nnnn2-c2ccccc2)ccc1Cl | u | 30* | 46% | 42 | 8% | u
Fc1cccc(Cn2ccc(-c3ccc4c(c3)OCO4)n2)c1 | u | 57* | 37% | 99* | -21% | u
CCOc1ccc(C(=O)CSc2nc3cc(C(=O)NC4CCCC4)ccc3c(=O)n2CC2CCCO2)cc1 (stereo unspecified) | x | x | -6% | x | x | -1%[46.1 µM]
COc1cccc(/C=C2\SC(=O)N(CCC(=O)NCCCn3ccnc3)C2=O)c1 | x | 9 | -2% | -15 | -22% | x
S=C(NCC1CCCO1)N1CCN(c2cccc(Cl)c2)CC1 (stereo unspecified) | x | -2 | 1% | 34 | u | x
CCN(CC)S(=O)(=O)c1ccc(C(=O)Nc2cc(S(=O)(=O)N3CCOCC3)ccc2N2CCN(C)CC2)cc1 | x | x | -3% | x | 4% | x
COc1ccc(/C=C/c2nc(N)nc(-c3ccccc3O)n2)cc1OC | u | 15* | -14% | 4 | u | u
CCOc1cc(/C=N\NC(=O)c2ccc(NC(=O)C(C)(C)C)cc2)ccc1OC(=O)c1cccc(C)c1 | 2.6µM* | -1 | 8.9µM* | -20 | 3.2µM* | 6.5µM*
Cc1cc(C)n(-c2ccc(NN=C(C#N)C#N)cc2)n1 | x | 14 | u | 18 | u | x
Cc1ccc(C(=O)Nc2cccc(C(=O)N/N=C/c3ccc(F)cc3)c2)cc1 | -15%[46.1 µM] | 27* | 8% | 58* | u | -18%[46.1 µM]
Cc1oc(-c2ccccc2Cl)nc1CS(=O)(=O)CC(=O)NC1CCCC1 | x | -2 | -10% | 3 | -26% | x
SMILES | Marburg entry inh | Cycloheximide cs | FMDV inh | Shiga inhibitor | HCV inhibitor | Lassa entry inh
Cc1ccc(S(=O)(=O)c2c(C)nn(C(C)(C)C)c2OC(=O)c2cccs2)cc1 | u | -4 | u | -16 | u | 13µM*
COc1cc(CC2COC(=O)C2(O)Cc2ccc(O)c(OC)c2)ccc1O (stereo unspecified) | x | -6 | u | -5 | u | x
CC(C)Nc1nc2nonc2nc1Nc1ccccc1 | u | 1 | u | 5 | -28% | -11%
CN(C)CCCNc1cc(-c2ccccc2)nc2cc(-c3cccc(F)c3)nn12 | x | -9 | -20% | -33 | u | x
CCOc1ccccc1NC(=O)COc1ccc2c(c1)OCO2 | u | 22 | 33% | 59* | u | 1%[46.1 µM]
Cc1ccc(-c2cc(C(=O)N3CC4(C)CC3CC(C)(C)C4)no2)cc1 (stereo unspecified) | x | x | 14% | x | 18% | x
Cc1nnc(SCC(=O)Nc2ccccc2)c2ccccc12 | -4%[46.1 µM] | 48* | 13% | 46* | -2% | -19%
CNC(=O)C1(C)C=CCN1C(=O)c1ccccc1 (stereo unspecified) | -28% | -3 | 25% | -14 | -6%[8.37 µM] | 5%
C/C=C(/C)C(=O)OC1c2c(ccc3ccc(=O)oc23)OC(C)(C)C1OC(=O)/C(C)=C\C (stereo unspecified) | x | -4 | 28µM* | -7 | -49% | x
COc1ccc(/C=C/C(=O)Nc2ccc3nc(N4CCC(C)CC4)cc(C)c3c2)cc1OC | 10µM* | x | -13% | x | x | u
Cc1onc(-c2ccccc2Cl)c1C(=O)O/N=C(\N)c1ccccc1 | x | 23* | 0% | 19 | u | x
O=C(/C=C/c1ccccc1)OCN1C(=O)c2ccccc2C1=O | -16%[46.1 µM] | -7 | -21% | 3 | 7% | u
CN(C)c1ccc(C2NC(=O)c3ccccc3N2)cc1 (stereo unspecified) | 10µM* | 46* | 21% | 66* | u | u
COc1ccccc1C(=O)NCC(=O)N/N=C/c1cccc(Cl)c1 | u | 4 | -15% | 9 | -2% | -26%
CC(=O)Nc1ccc(OS(=O)(=O)c2ccc(C(C)(C)C)cc2)cc1 | x | 12* | x | 34 | x | x
CCOc1ccccc1-c1cc(C(=O)N/N=C/c2cccnc2)c2ccccc2n1 | 5.6µM* | x | -14% | x | -18% | u
CCOc1ccccc1NC(=O)CSc1ccc(-c2ccco2)nn1 | -28% | -1 | -23% | -5 | -18% | -9%
CCOC1=C(C#N)CC2(CC1)c1ccccc1-c1ccccc12 | u | x | -22% | x | u | -3%[46.1 µM]
CCCN1C(=O)/C(=C/c2ccc(C)s2)SC1=Nc1ccc(OC)cc1 | 18% | 2 | -28% | -18 | -12% | u
Cc1ccc(C(C)C)c(OCC(O)CN(C)Cc2ccccc2)c1 (stereo unspecified) | u | -4 | u | -6 | u | u
